# According to PubChem BioAssay (EPA / NIEHS):
# Values joined by “and” are separate entries in the source; they are usually repeats but may differ in a detail not shown here. Equal entries are not always repeated. Records with an inconclusive call do not appear. Active and inactive are the calls of the source. The calls were made as follows, unless noted: active = hit-call score of the fitted dose curve at least 0.9, where 1 is the maximum; inconclusive = response in the unintended direction; inactive = score below 0.9.
# Key:
# [1] = ATG_M_61_XSP2: Attagene TRANS-FACTORIAL Multi-Species (XSP2) HepG2 Assay for M61 Transcription Factor (Internal Marker) (AID 2283835; active = hit-call score of the fitted dose curve at least 0.9, where 1 is the maximum; inactive = score below 0.9;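 also: active means a rise in signal above the DMSO baseline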)
# Procedure, shortened: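 HepG2 cells transiently transfected with multiple GAL4-UAS reporter units; reporter mRNA measured 24 h after dosing by RT-PCR, fluorescent labelling and capillary electrophoresis. Medium contained 3 nM 6-alpha-fluorotestosterone and 1.5 nM norgestrel; internal marker, DMSO baseline.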
# [2] = target: frog Thyroid hormone Receptor alpha (TRa), thra-a (gene 397942) (UniProt P15204); assay: ATG_frTRa_XSP2: Attagene TRANS-FACTORIAL Multi-Species (XSP2) HepG2 Assay for frog Thyroid hormone Receptor alpha (TRa) (AID 2283839);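 as to AC50: AC50 reflects induction of frog TRa-driven reporter mRNA above DMSO baseline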
# Procedure, shortened: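 HepG2 cells transiently transfected with multiplexed GAL4-UAS reporter units expressing chimeric frog TRα-Gal4; reporter mRNA read 24 h after dosing by RT-PCR, FAM-labelled primer extension, HpaI digest and capillary electrophoresis. Gain of signal fitted versus DMSO.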
# [3] = target: zebrafish Thyroid Hormone Receptor alpha (TRa), thraa (gene 30670) (UniProt Q98867); assay: ATG_zfTRa_XSP2: Attagene TRANS-FACTORIAL Multi-Species (XSP1) HepG2 Assay for zebrafish Thyroid Hormone Receptor alpha (TRa) (AID 2283832);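 also: actives raise zebrafish TRa-Gal4 reporter transcript above DMSO baseline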
# Procedure, shortened: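 HepG2 transiently transfected with GAL4-UAS reporter units and chimeric zebrafish TRa-Gal4; reporter mRNA quantified after 24 h dosing by RT-PCR, HpaI digestion and capillary electrophoresis fluorescence. Gain of signal vs DMSO; XSP2 medium contains 3 nM 6-alpha-fluorotestosterone, 1.5 nM norgestrel.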
# [4] = test system: zebrafish Peroxisome Proliferator-activated Receptor gamma (PPARg), gene 557037; assay: ATG_zfPPARg_XSP2: Attagene TRANS-FACTORIAL Multi-Species (XSP2) HepG2 Assay for zebrafish Peroxisome Proliferator-activated Receptor gamma (PPARg) (AID 2283833);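 also: actives increase reporter signal over DMSO so AC50 reflects activation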
# Procedure, shortened: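 HepG2 cells transiently transfected with GAL4-UAS reporter units expressing a zebrafish PPARg–GAL4 chimera; compound exposure 24 h. Reporter mRNA quantified by RT-PCR with fluorescent labelling and capillary electrophoresis; gain of signal fitted relative to DMSO baseline.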
# [5] = test system: turtle Thyroid Hormone Receptor, alpha (TRa), gene 101949057; assay: ATG_trTRa_XSP2: Attagene TRANS-FACTORIAL Multi-Species (XSP1) HepG2 Assay for turtle Thyroid Hormone Receptor, alpha (TRa) (AID 2283834);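 also: hits raise reporter mRNA over the DMSO baseline so AC50 marks activators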
# Procedure, shortened: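 HepG2 cells transiently transfected with multiplexed GAL4-UAS reporter units expressing chimeric NR-Gal4 proteins were dosed for 24 hours. Reporter mRNA was quantified by RT-PCR with 6-FAM labelling and capillary electrophoresis, gain of signal scored against DMSO.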
# [6] = target: zebrafish Thyroid Hormone Receptor beta (TRb), thrb (gene 30607) (UniProt Q9PVE4); assay: ATG_zfTRb_XSP2: Attagene TRANS-FACTORIAL Multi-Species (XSP1) HepG2 Assay for zebrafish Thyroid Hormone Receptor beta (TRb) (AID 2283836);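 as to AC50: potency for induction of reporter signal above DMSO so agonist direction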
# Procedure, shortened: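 HepG2 cells transiently transfected with chimeric zebrafish TRb-GAL4 reporter units, dosed 24 h with 3 nM 6-alpha-fluorotestosterone and 1.5 nM norgestrel present. Reporter mRNA quantified by RT-PCR and capillary electrophoresis; gain fitted against DMSO.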
# [7] = ATG_XTT_Cytotoxicity_XSP2: Cytotoxicity Assessment in the Attagene TRANS-FACTORIAL Multi-Species (XSP2) HepG2 Assay (AID 2283837)
# Procedure, shortened: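 HepG2 cells, transiently transfected with multiple reporter constructs, exposed to chemical for 24 h. Cell number assessed with XTT fluorescence read-out; loss of signal fitted relative to DMSO.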
# [8] = target: human Thyroid hormone Receptor alpha (TRa), THRA (gene 7067) (UniProt P10827); assay: ATG_hTRa_XSP2: Attagene TRANS-FACTORIAL Multi-Species (XSP2) HepG2 Assay for human Thyroid hormone Receptor alpha (TRa) (AID 2283838)
# Procedure, shortened: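 HepG2 cells were transiently transfected with GAL4-UAS reporter units for chimeric human TRa-Gal4 and dosed for 24 hours, with 3 nM 6-alpha-fluorotestosterone and 1.5 nM norgestrel present. Reporter mRNA was quantified by RT-PCR, FAM labelling and capillary electrophoresis, with gain of signal fitted versus DMSO.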
# [9] = target: human Thyroid hormone Receptor beta (TRb), THRB (gene 7068) (UniProt P10828); assay: ATG_hTRb_XSP2: Attagene TRANS-FACTORIAL Multi-Species (XSP2) HepG2 Assay for human Thyroid hormone Receptor beta (TRb) (AID 2283840);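 also: actives raise reporter mRNA so potency reflects agonist-like gain of signal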
# Procedure, shortened: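 HepG2 cells were transiently transfected with GAL4-UAS multiplexed reporter units expressing chimeric NR-Gal4 proteins, dosed 24 h; reporter mRNA was quantified by RT-PCR, fluorescent labeling, HpaI digestion and capillary electrophoresis, fitted for gain of signal versus DMSO.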
# [10] = CPHEA_Stoker_NIS_Cytotoxicity: Cytotoxicity Assessment for CPHEA's Radioactive Iodide Uptake (RAIU) Assay for Sodium/Iodide Symporter (NIS) Inhibition, Stoker and Laws Labs (AID 2283897);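 as to AC50: active means loss of ATP signal versus DMSO meaning cytotoxicity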
# Procedure, shortened: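 ATP luminescence (Cell Titer Glo) measured viability, with loss of signal normalized to DMSO controls. Cells: hNIS-HEK293T-EPA, seeded 40 hours prior. Dosing: 0.001–100uM, 2 hours, room temperature, uptake buffer pH 7.4.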
# [11] = CEETOX_H295R_OHPREG_noMTC: CeeTox H295R High-throughput Steroidogenesis Assay for OH-Pregnenolone (OHPREG), maximum tolerated concentration (MTC) filtered results only (AID 2283912; active = hit-call score of the fitted dose curve at least 0.9, where 1 is the maximum; inactive = score below 0.9); details: actives raise or lower the signal
# Procedure, shortened: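 H295R cells prestimulated 48 h with 10 uM forskolin, then exposed 48 h to compound (0.1% DMSO). 17alpha-hydroxypregnenolone in medium measured by MTBE extraction and HPLC-MS/MS; bidirectional fit vs DMSO, concentrations not MTT/MTC-filtered.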
# [12] = CEETOX_H295R_OHPROG_noMTC: CeeTox H295R High-throughput Steroidogenesis Assay for OH-Progesterone (OHPROG), maximum tolerated concentration (MTC) filtered results only (AID 2283914; active = hit-call score of the fitted dose curve at least 0.9, where 1 is the maximum; inactive = score below 0.9); details: actives raise or lower the signal
# Procedure, shortened: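 H295R cells prestimulated 48 h with 10 uM forskolin, then exposed 48 h to chemical (0.1% DMSO final). 17alpha-hydroxyprogesterone in medium quantified by HPLC-MS/MS after MTBE extraction; bidirectional fitting versus DMSO, concentrations not MTC-filtered.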
# [13] = CEETOX_H295R_ESTRADIOL_noMTC: CeeTox H295R High-throughput Steroidogenesis Assay for Estradiol, maximum tolerated concentration (MTC) filtered results only (AID 2283919; active = hit-call score of the fitted dose curve at least 0.9, where 1 is the maximum; inactive = score below 0.9); details: actives raise or lower the signal
# Procedure, shortened: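 H295R human adrenal cells pre-stimulated 48 h with 10 uM forskolin, then exposed 48 h to chemical (0.1% DMSO final). Estradiol in medium measured by HPLC-MS/MS after MTBE extraction and dansyl derivatization; bidirectional fit versus DMSO, concentrations not MTT-filtered.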
# [14] = CEETOX_H295R_PROG_noMTC: CeeTox H295R High-throughput Steroidogenesis Assay for Progesterone (PROG), maximum tolerated concentration (MTC) filtered results only (AID 2283920; active = hit-call score of the fitted dose curve at least 0.9, where 1 is the maximum; inactive = score below 0.9); details: actives raise or lower the signal
# Procedure, shortened: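 H295R cells, prestimulated 48 h with 10 uM forskolin, exposed 48 h to chemical in 0.1% DMSO. Medium progesterone quantified by MTBE extraction and HPLC-MS/MS; bidirectional fit versus DMSO, concentrations not MTT-filtered.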
# [15] = CEETOX_H295R_ESTRONE_noMTC: CeeTox H295R High-throughput Steroidogenesis Assay for Estrone, maximum tolerated concentration (MTC) filtered results only (AID 2283921; active = hit-call score of the fitted dose curve at least 0.9, where 1 is the maximum; inactive = score below 0.9); details: actives raise or lower the signal
# Procedure, shortened: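 H295R cells prestimulated 48 h with 10 uM forskolin, then exposed 48 h to chemical in 0.1% DMSO; medium estrone measured by HPLC-MS/MS after MTBE extraction and dansyl derivatization, fitted bidirectionally versus DMSO without MTT-based MTC filtering.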
# [16] = CEETOX_H295R_11DCORT_noMTC: CeeTox H295R High-throughput Steroidogenesis Assay for 11-Deoxycortisol (11DCORT), maximum tolerated concentration (MTC) filtered results only (AID 2283911; active = hit-call score of the fitted dose curve at least 0.9, where 1 is the maximum; inactive = score below 0.9); details: actives raise or lower the signal
# Procedure, shortened: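 HPLC-MS/MS read-out of 11-deoxycortisol after MTBE extraction of H295R medium. Cells: forskolin 10 uM pre-stimulation 48 h, chemical 48 h, 0.1% DMSO final. Bidirectional fit vs DMSO baseline; no MTC filtering.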
# [17] = CEETOX_H295R_ANDR_noMTC: CeeTox H295R High-throughput Steroidogenesis Assay for Androstenedione (ANDR), maximum tolerated concentration (MTC) filtered results only (AID 2283915; active = hit-call score of the fitted dose curve at least 0.9, where 1 is the maximum; inactive = score below 0.9); details: actives raise or lower the signal
# Procedure, shortened: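 H295R cells, passage 10 or below, prestimulated 48 h with 10 uM forskolin, then exposed 48 h to chemical in 0.1% DMSO. Medium androstenedione extracted with MTBE, quantified by HPLC-MS/MS; concentrations not MTC-filtered; bidirectional fit versus DMSO.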
# [18] = CEETOX_H295R_CORTISOL_noMTC: CeeTox H295R High-throughput Steroidogenesis Assay for Cortisol, maximum tolerated concentration (MTC) filtered results only (AID 2283916; active = hit-call score of the fitted dose curve at least 0.9, where 1 is the maximum; inactive = score below 0.9); details: actives raise or lower the signal
# Procedure, shortened: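 H295R human adrenal cells prestimulated 48 h with 10 uM forskolin, then exposed 48 h to chemical in 0.1% DMSO; cortisol in medium quantified by HPLC-MS/MS; bidirectional fit vs DMSO baseline, concentrations not MTT-filtered for MTC.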
# [19] = CEETOX_H295R_CORTIC_noMTC: CeeTox H295R High-throughput Steroidogenesis Assay for Corticosterone (CORTIC), maximum tolerated concentration (MTC) filtered results only (AID 2283917; active = hit-call score of the fitted dose curve at least 0.9, where 1 is the maximum; inactive = score below 0.9); details: actives raise or lower the signal
# Procedure, shortened: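 H295R adrenal cells pre-stimulated 48 h with 10 uM forskolin, then exposed 48 h to chemical in 0.1% DMSO; corticosterone in medium quantified by HPLC-MS/MS, fitted bidirectionally versus DMSO without MTT-based concentration filtering.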
# [20] = CEETOX_H295R_DOC_noMTC: CeeTox H295R High-throughput Steroidogenesis Assay for DOC, maximum tolerated concentration (MTC) filtered results only (AID 2283918; active = hit-call score of the fitted dose curve at least 0.9, where 1 is the maximum; inactive = score below 0.9); details: actives raise or lower the signal
# Procedure, shortened: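 H295R cells prestimulated 48 h with 10 uM forskolin, then exposed 48 h to chemical in 0.1% DMSO. 11-Deoxycorticosterone in medium measured by MTBE extraction and HPLC-MS/MS; bidirectional fit vs DMSO, no MTC filter.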
# Chain of zebrafish Thyroid Hormone Receptor beta (TRb), thrb (gene 30607) (Q9PVE4 whole entry, looked up, the tested form may be a part): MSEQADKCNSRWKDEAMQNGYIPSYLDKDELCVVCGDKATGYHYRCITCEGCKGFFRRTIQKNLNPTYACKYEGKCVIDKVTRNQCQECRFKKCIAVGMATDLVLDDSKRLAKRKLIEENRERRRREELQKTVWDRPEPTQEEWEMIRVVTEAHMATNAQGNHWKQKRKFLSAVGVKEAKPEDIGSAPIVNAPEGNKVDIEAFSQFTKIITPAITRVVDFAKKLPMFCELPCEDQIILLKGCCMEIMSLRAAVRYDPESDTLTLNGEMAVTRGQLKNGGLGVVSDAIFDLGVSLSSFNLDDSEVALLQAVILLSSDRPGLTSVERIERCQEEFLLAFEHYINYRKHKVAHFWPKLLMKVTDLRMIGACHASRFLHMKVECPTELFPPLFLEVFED
# Chain of frog Thyroid hormone Receptor alpha (TRa), thra-a (gene 397942) (P15204 whole entry, looked up, the tested form may be a part): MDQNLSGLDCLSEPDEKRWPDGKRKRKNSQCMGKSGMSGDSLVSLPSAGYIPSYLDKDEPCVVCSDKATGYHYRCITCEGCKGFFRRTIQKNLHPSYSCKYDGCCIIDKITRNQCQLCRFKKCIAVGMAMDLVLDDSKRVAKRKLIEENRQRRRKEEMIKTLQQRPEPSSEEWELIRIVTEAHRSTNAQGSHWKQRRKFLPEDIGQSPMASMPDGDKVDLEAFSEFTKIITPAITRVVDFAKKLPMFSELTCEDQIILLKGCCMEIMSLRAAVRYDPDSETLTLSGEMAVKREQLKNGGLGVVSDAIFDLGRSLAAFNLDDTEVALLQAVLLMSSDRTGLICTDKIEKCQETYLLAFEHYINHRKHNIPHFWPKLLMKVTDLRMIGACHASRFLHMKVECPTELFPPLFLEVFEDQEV
# Chain of zebrafish Thyroid Hormone Receptor alpha (TRa), thraa (gene 30670) (Q98867 whole entry, looked up, the tested form may be a part): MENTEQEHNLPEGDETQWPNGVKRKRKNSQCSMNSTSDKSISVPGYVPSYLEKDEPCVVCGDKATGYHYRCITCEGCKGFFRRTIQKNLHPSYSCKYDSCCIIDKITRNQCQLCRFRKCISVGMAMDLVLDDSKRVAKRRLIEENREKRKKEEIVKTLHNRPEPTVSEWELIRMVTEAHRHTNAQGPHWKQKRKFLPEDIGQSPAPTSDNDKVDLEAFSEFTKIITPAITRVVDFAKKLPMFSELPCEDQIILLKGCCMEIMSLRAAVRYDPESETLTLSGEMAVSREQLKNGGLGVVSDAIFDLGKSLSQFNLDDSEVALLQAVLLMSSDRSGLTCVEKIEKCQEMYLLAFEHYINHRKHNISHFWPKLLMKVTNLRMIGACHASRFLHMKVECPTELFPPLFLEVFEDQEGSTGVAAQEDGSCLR
# Chain of human Thyroid hormone Receptor beta (TRb), THRB (gene 7068) (P10828 whole entry, looked up, the tested form may be a part): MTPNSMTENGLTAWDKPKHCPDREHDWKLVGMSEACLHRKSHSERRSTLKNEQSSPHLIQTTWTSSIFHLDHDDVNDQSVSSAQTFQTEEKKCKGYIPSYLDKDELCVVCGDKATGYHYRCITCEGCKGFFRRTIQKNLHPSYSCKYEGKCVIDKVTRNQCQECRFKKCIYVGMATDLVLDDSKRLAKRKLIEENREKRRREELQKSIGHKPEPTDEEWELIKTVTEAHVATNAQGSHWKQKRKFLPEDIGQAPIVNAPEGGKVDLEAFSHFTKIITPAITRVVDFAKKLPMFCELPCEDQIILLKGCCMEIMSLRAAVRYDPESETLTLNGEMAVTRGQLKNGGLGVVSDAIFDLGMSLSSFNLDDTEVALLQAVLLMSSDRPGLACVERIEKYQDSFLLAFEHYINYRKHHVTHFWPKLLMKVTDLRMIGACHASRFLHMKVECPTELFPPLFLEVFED
# Chain of human Thyroid hormone Receptor alpha (TRa), THRA (gene 7067) (P10827 whole entry, looked up, the tested form may be a part): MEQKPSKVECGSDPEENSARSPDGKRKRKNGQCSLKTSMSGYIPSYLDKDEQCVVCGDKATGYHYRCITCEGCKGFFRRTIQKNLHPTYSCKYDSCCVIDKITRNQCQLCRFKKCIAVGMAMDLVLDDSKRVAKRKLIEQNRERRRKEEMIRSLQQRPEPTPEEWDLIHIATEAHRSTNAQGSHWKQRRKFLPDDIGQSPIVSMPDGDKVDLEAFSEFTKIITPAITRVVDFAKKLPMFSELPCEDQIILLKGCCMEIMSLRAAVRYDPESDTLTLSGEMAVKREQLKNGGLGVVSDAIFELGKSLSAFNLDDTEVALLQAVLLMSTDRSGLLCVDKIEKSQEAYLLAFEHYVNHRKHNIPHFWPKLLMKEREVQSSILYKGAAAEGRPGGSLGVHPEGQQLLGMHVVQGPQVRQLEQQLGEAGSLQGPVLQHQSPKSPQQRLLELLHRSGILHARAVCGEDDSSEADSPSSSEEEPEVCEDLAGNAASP
smiles,measurement,setting,value
C[C@]12CC[C@@H]3c4ccc(O)cc4CC[C@H]3[C@@H]1CCC2=O,outcome,[1],inactive
same,outcome,[2],inactive
O=c1c(-c2ccc(O)cc2)coc2cc(O)cc(O)c12,outcome,[3],inactive
same,outcome,[4],inactive
same,outcome,[5],inactive
same,outcome,[1],inactive
same,outcome,[6],inactive
same,outcome,[7],inactive
same,outcome,[8],inactive
same,outcome,[2],inactive
same,outcome,[9],inactive
CN(C)c1ccc(C(=C2C=CC(=[N+](C)C)C=C2)c2ccc(N(C)C)cc2)cc1,AC50,[10],5.35 µM (active)
CCN(Cc1cccnc1)C(=O)c1cccc(Cl)c1[C@]1(C)C(=O)N(Cc2ccc(OC)cc2OC)c2ccc(Cl)cc21,outcome,[10],inactive
CCOC(=O)O[C@H](C)OC(=O)c1ccc2c(c1)cc(C(=O)NC1CCN(C(C)C)CC1)n2Cc1cc(-c2ccc(Cl)s2)on1,AC50,[10],9.92 µM (active)
O=C(OCCCCCCOC(=O)c1ccccc1)c1ccccc1,outcome,[10],inactive
CC(=O)N1CCN(c2ccc(OC[C@H]3CO[C@](Cn4ccnc4)(c4ccc(Cl)cc4Cl)O3)cc2)CC1,AC50,[10],9.92 µM (active)
CN(C[C@@H](CC[N+]12CCC(C3CCCCC3)(CC1)CC2)c1ccc(Cl)c(Cl)c1)C(=O)c1cc(C(F)(F)F)cc(C(F)(F)F)c1,AC50,[10],10.5 µM (active)
NCc1cccc(C2CCN(C(=O)c3ccc(C#Cc4ccccc4F)o3)CC2)c1,AC50,[10],16.3 µM (active)
CCCCCc1ccc(N)cc1,outcome,[10],inactive
same,outcome,[11],inactive
same,AC50,[12],12.4 µM (active)
same,outcome,[13],inactive
same,AC50,[14],13.9 µM (active)
same,outcome,[15],inactive
O=C(O)Cc1cc(I)c(Oc2ccc(O)c(I)c2)c(I)c1,AC50,[3],0.00602 µM (active)
same,outcome,[4],inactive
same,AC50,[5],0.00328 µM (active)
same,outcome,[1],inactive
same,AC50,[6],0.504 nM (active) and 5.79 nM (active)
same,AC50,[2],0.519 nM (active) and 0.826 nM (active)
same,outcome,[10],inactive
Cc1cc2c(cc1C(F)(F)F)N(C(=O)Nc1ccc(Oc3cccnc3C)nc1)CC2,AC50,[10],8.93 µM (active)
CCCCCCCCOC(=O)c1cc(O)c(O)c(O)c1,outcome,[10],inactive
Clc1ccccc1C(c1ccccc1)(c1ccccc1)n1ccnc1,AC50,[10],9.92 µM (active)
CC(C)(C)c1cc(/C=C2\SC(N)=NC2=O)cc(C(C)(C)C)c1O,AC50,[10],4.96 µM (active)
CN(C)C(=O)C1(N2CCCCC2)CCN(CC[C@@]2(c3ccc(Cl)c(Cl)c3)CN(C(=O)c3ccccc3)CCO2)CC1,outcome,[10],inactive
O=C1c2ccccc2C(=O)N1CCc1noc(-c2ccc(CN3CCCCCC3)s2)n1,AC50,[10],11.5 µM (active)
Cc1oc2c(NC(=O)c3c(Cl)cccc3Cl)cccc2c1C(C)(C)O,outcome,[10],inactive
CCCCOC(=O)CC(CC(=O)OCCCC)(OC(C)=O)C(=O)OCCCC,outcome,[10],inactive
O=C(O)c1ccccc1C(=O)OCc1ccccc1,outcome,[16],inactive
same,outcome,[11],inactive
same,outcome,[12],inactive
same,outcome,[17],inactive
same,outcome,[18],inactive
same,outcome,[19],inactive
same,outcome,[20],inactive
same,outcome,[14],inactive
Cc1c2ccccc2c(C)c2c1ccc1ccccc12,outcome,[4],inactive
same,AC50,[5],39.9 µM (active)
same,outcome,[1],inactive
same,outcome,[2],inactive
same,outcome,[10],inactive
CC(C)(C)c1csc(-c2cc3cc(OCc4ccccc4CC(=O)O)ccc3o2)n1,AC50,[10],9.92 µM (active)
